Data: PubChem BioAssay
Active and inactive are the calls of the source.

Legend:
[1] = optical density shifts of acrAB sulA E. coli – strain DRC41, OD650, 48 h, E. coli filamentation inducer project, primary screen (AID 1152); conditions: higher = more signal, called active from +8 up or from −8 down;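 further: E. coli MC1000 strain DRC41 lacking acrAB efflux pump and sulA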
[2] = probe aLefty1 binding on compound microarray – biochemical, small-molecule microarray, 635/667 nm fluorescence, primary screen (AID 1153); conditions: higher = more signal;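 further: score merges spot fluorescence with signal-to-noise ratio from the scanned slide images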
[3] = plasmodial surface anion channel blockers, osmotic lysis – cell-based, P. falciparum Indochina, OD700, 1 h, primary screen (AID 1154); conditions: P. falciparum Indochina infected RBC osmotic lysis, higher = more signal, called active from +8 up or from −8 down
[4] = plasmodial surface anion channel blockers, osmotic lysis – cell-based, P. falciparum Indochina, OD700, 2 h, primary screen (AID 1155);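 further: lysis reports solute entry through the parasite surface anion channel PSAC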; conditions: P. falciparum Indochina infected erythrocytes, higher = more signal, called active from +8 up or from −8 down
[5] = changes in parasitized red cell lysis, either direction – P. falciparum Indochina, OD700, 3 h, PSAC antagonist project, primary screen (AID 1156); conditions: P. falciparum-infected erythrocytes, osmotic lysis, higher = more signal, called active from +8 up or from −8 down
[6] = plasmodial surface anion channel blockers, osmotic lysis – cell-based, P. falciparum Indochina, OD700, 18 h, primary screen (AID 1157); conditions: P. falciparum Indochina infected erythrocytes, osmotic lysis OD700, 18 h; higher = more signal, called active from +8 up or from −8 down
[7] = S6 kinase pathway phospho-S6 level changes – cell-based, A549, cytoblot, luminescence, serum-stimulated, primary screen (AID 1158); conditions: 5 h, higher = more signal;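 further: serum-stimulated A549 lung adenocarcinoma cells; signal is phosphorylated S6 detected by cytoblot immunostaining with HRP secondary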
[8] = target: NADPH oxidase 2 (Homo sapiens) (UniProt P04839); assay: compounds shifting NOX2 Amplex Red fluorescence – cell-based, HEK293-NOX2, PMA-stimulated, NOX inhibitor project, primary screen (AID 1159); conditions: 45 min, higher = more signal, called active from +8 up or from −8 down; further: test concentration not given here
Sequence of NADPH oxidase 2 (Homo sapiens) (P04839 whole entry, looked up): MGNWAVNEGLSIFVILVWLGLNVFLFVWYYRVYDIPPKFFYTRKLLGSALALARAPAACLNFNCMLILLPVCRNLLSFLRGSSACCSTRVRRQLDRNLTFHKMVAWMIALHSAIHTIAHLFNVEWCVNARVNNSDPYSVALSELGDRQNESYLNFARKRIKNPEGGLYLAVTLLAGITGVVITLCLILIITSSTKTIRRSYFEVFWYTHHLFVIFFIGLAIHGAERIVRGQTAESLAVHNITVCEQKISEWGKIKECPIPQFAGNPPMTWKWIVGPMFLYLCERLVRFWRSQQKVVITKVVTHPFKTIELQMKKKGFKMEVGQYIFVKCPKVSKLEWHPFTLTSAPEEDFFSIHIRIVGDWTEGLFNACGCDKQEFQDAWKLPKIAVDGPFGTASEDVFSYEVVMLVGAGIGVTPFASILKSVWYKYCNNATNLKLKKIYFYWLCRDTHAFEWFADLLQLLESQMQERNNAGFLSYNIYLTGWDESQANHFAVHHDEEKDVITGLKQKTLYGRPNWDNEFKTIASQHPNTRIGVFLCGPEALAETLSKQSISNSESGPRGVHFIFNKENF

[9] = target: NADPH oxidase 4 (Homo sapiens) (UniProt Q9NPH5); assay: compounds shifting NOX4 Amplex Red fluorescence – cell-based, HEK293-NOX4, tetracycline-induced, NOX inhibitor project, primary screen (AID 1160); conditions: HEK293-NOX4, Amplex Red H2O2 fluorescence, 45 min; higher = more signal, called active from +8 up or from −8 down
Sequence of NADPH oxidase 4 (Homo sapiens) (Q9NPH5 whole entry, looked up): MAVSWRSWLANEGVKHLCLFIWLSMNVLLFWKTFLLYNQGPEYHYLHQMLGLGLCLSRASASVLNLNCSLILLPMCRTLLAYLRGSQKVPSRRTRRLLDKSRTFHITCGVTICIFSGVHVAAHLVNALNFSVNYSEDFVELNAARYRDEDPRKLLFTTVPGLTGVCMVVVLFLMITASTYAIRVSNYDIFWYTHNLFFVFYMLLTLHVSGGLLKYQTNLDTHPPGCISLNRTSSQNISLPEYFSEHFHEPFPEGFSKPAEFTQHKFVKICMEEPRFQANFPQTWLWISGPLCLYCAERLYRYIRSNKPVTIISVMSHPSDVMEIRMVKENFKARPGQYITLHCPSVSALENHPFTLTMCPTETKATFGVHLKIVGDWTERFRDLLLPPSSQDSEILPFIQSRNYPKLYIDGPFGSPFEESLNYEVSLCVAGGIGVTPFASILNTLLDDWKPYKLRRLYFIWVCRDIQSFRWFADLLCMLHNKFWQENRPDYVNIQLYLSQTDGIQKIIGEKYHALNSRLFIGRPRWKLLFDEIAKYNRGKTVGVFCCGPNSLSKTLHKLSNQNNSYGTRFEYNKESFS

[10] = target: NADPH oxidase 5 (Homo sapiens) (UniProt Q96PH1); assay: compounds shifting NOX5 Amplex Red fluorescence – cell-based, HEK293-NOX5, NOX inhibitor project, primary screen (AID 1161); conditions: HEK293-NOX5, ionomycin, 45 min, higher = more signal
Sequence of NADPH oxidase 5 (Homo sapiens) (Q96PH1 whole entry, looked up): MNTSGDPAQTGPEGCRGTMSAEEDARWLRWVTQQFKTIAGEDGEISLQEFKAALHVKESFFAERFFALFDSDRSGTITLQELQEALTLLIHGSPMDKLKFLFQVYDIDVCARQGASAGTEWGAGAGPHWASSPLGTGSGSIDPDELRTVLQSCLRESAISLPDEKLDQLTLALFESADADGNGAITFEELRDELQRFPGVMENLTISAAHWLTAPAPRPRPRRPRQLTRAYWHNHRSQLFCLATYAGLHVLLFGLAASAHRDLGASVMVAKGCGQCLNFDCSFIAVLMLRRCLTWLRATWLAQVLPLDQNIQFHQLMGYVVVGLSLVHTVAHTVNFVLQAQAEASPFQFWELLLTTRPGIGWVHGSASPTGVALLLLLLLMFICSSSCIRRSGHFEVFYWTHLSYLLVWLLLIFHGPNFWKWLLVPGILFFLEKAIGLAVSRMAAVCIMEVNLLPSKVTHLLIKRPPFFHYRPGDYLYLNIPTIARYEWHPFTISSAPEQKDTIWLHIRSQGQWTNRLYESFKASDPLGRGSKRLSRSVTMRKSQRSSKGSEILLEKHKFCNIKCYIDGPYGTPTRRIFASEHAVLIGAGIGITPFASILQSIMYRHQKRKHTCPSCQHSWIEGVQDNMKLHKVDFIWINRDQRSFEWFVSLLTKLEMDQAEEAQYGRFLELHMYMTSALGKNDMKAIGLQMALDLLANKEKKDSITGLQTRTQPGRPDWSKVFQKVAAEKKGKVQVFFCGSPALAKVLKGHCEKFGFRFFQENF

[11] = compound effects on lung adenocarcinoma cell viability – A549, calcein-AM fluorescence, 48 h, basal, profiling panel (AID 1162); conditions: higher = more signal; further: test concentration not given here
[12] = compound effects on differentiated 3T3-L1 adipocyte viability – cell-based, 3T3-L1 adipocytes, calcein-AM fluorescence, 48 h, basal, profiling panel (AID 1163); conditions: 3T3-L1 adipocytes viability, higher = more signal; further: test concentration not given here
[13] = compound effects on hepatocellular carcinoma cell viability – HepG2, calcein-AM fluorescence, 48 h, basal, profiling panel (AID 1164); conditions: higher = more signal; further: test concentration not given here
[14] = compound effects on multiple myeloma cell viability – MM1S, calcein-AM fluorescence, 48 h, basal, profiling panel (AID 1165); conditions: higher = more signal; further: test concentration not given here
[15] = calcein-AM signal in unstimulated myeloma cells – cell-based, calcein-AM fluorescence, 48 h, PK04 Diversity Set, profiling panel (AID 1166); conditions: RPMI8226 myeloma viability, higher = more signal;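 further: cells grown under basal conditions without added stimulus; test concentration not given here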
[16] = JC-1 mitochondrial signal, unstimulated HepG2 cells – cell-based, JC-1 fluorescence, 24 h, 100 nL compound, profiling panel (AID 1167); conditions: HepG2 mitochondrial potential, higher = more signal; further: test concentration not given here
[17] = JC-1 mitochondrial signal, unstimulated adipocytes – cell-based, JC-1 fluorescence, 3T3-L1 adipocytes, 24 h, 100 nL compound, profiling panel (AID 1168); conditions: JC-1 mitochondrial fluorescence, higher = more signal, called active from +8 up or from −8 down; further: test concentration not given here
[18] = JC-1 mitochondrial signal, unstimulated myeloma cells – cell-based, JC-1 fluorescence, RPMI8226, 24 h, 100 nL compound, profiling panel (AID 1169); conditions: JC-1 mitochondrial potential fluorescence, higher = more signal; further: test concentration not given here
[19] = JC-1 mitochondrial signal, unstimulated MM1S myeloma – cell-based, JC-1 fluorescence, 24 h, 100 nL compound, profiling panel (AID 1170); conditions: MM1S mitochondrial potential, higher = more signal; further: test concentration not given here
[20] = resazurin metabolic signal in A549 cells – cell-based, resazurin fluorescence, 24 h, PK04 Diversity Set, profiling panel (AID 1171); conditions: A549 viability, higher = more signal, called active from +8 up or from −8 down; further: test concentration not given here

SMILES | z-score [1] | composite z-score [2] | z-score [3] | z-score [4] | z-score [5] | z-score [6] | z-score [7] | z-score [8] | z-score [9] | z-score [10] | z-score [11] | z-score [12] | z-score [13] | z-score [14] | z-score [15] | z-score [16] | z-score [17] | z-score [18] | z-score [19] | z-score [20]
CON(C)C(=O)c1nnc2c(n1)[nH]c1ccccc12 | -0.398 (inactive) | -0.161 | 1.61 (inactive) | 0.235 (inactive) | -0.322 (inactive) | 0.0008 (inactive) | -0.133 | 1.04 (inactive) | 0.103 (inactive) | 0.836 | -0.681 | 0.764 | 0.429 | -0.342 | -0.0375 | -0.88 | 0.471 (inactive) | -0.886 | 0.0753 | 0.447 (inactive)
CO[C@@H]1COC(=O)[C@H](COCc2ccccc2)NC(=O)CC=C[C@@H](C)[C@H](OC)COC(=O)[C@@H](C)NC(=O)CC=C[C@H]1C | 0.52 (inactive) | -0.193 | -0.302 (inactive) | -0.0696 (inactive) | 0.386 (inactive) | 0.131 (inactive) | 0.166 | -0.74 (inactive) | 0.773 (inactive) | 0.436 | 0.759 | 0.0006 | 0.56 | 0.208 | -1.54 | 0.648 | -0.828 (inactive) | 0.402 | -0.343 | 0.846 (inactive)
COc1ccc(O[C@H]2C=C[C@@H](c3ccccc3)O[C@@H]2COC(=O)NCc2cccc3ccccc23)cc1 | -0.286 (inactive) | -0.0046 | 2.71 (inactive) | 0.896 (inactive) | -0.119 (inactive) | 0.515 (inactive) | -0.553 | 0.5 (inactive) | -0.0581 (inactive) | -0.406 | 0.152 | 0.0831 | -0.833 | -1.23 | -0.0376 | 0.194 | -0.351 (inactive) | 0.396 | -0.225 | 0.618 (inactive)
CO[C@@H]1COC(=O)CC=C[C@H](C)[C@H](OC)COC(=O)[C@@H]2CCCN2C(=O)CC=C[C@H]1C | -0.2 (inactive) | -0.276 | 0.521 (inactive) | 0.457 (inactive) | -0.0249 (inactive) | 0.158 (inactive) | -0.0291 | 1.18 (inactive) | -0.686 (inactive) | 0.294 | -0.125 | 0.846 | -0.138 | 0.0805 | -0.822 | 1.07 | 0.332 (inactive) | 0.114 | 1.03 | -0.541 (inactive)
C#CCCCON=C1C[C@@H](O)[C@@H](O)[C@@H]2[C@@H]3C(=O)N([C@@H](C)c4ccccc4)C(=O)[C@@H]3CC[C@@H]12 | 0.0467 (inactive) | 0.0824 | 0.433 (inactive) | 0.186 (inactive) | -0.195 (inactive) | -0.139 (inactive) | -0.507 | 0.362 (inactive) | 0.574 (inactive) | -0.132 | 0.241 | -0.532 | -0.47 | -0.597 | -0.337 | -0.998 | -0.377 (inactive) | 0.462 | -0.968 | -0.378 (inactive)
COc1cccc([C@H]2Oc3ccc(OC)cc3C(=NOCC[C@@H]3C=C[C@H](OC(C)=O)[C@@H](COC(C)=O)O3)[C@@H]2O)c1 | -1.05 (inactive) | -0.18 | 1.16 (inactive) | 0.236 (inactive) | -0.125 (inactive) | 0.416 (inactive) | -1.04 | 0.511 (inactive) | 1.03 (inactive) | -0.14 | -0.34 | -0.542 | -0.744 | 0.445 | -1.19 | -1.28 | -1.16 (inactive) | -0.209 | -1.04 | -0.945 (inactive)
CO[C@H]1COC(=O)[C@H](C)COC(=O)[C@H](C)NC(=O)CC=C[C@H]1C | 0.25 (inactive) | -0.101 | 0.212 (inactive) | 0.0618 (inactive) | -0.0422 (inactive) | -0.186 (inactive) | 0.0807 | 1.67 (inactive) | 0.299 (inactive) | -0.42 | -0.0718 | 0.996 | -0.248 | 0.0627 | 0.286 | 0.708 | 0.475 (inactive) | -0.218 | 1.3 | 0.724 (inactive)
